High-throughput results (PubChem)
An excerpt weighted towards active compounds, which were near 12% of everything screened.
G9a inh: blocks human histone lysine methyltransferase G9a; Q96KQ7; G9a H3K9 monomethylation, AlphaScreen, 2 h; Potency, µM (top dose mostly 102 µM), inactives show at the top dose activity, negative = inhibition, most hits filed as inhibitors; hit rate 8.8% among 350,000; AID 504332; also: % is scaled to controls: 0 for no effect and ±100 for the full control effect; nearly all actives have a fitted effect of over 75% in size
Target sequence (Q96KQ7 913-1193 limits assumed): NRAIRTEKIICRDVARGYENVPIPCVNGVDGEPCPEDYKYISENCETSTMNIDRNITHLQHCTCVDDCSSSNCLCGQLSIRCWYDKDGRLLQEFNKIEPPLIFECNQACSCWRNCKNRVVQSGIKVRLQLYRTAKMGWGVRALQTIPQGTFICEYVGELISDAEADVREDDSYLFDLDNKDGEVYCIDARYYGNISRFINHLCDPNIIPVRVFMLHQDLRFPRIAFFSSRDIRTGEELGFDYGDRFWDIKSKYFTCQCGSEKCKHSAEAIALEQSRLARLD
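Methyltransferase reactions run at room temperature for 2 h (20 nM enzyme, 500 nM biotin-H3K9 peptide, 20 uM SAM) after a 15 min compound preincubation; product detected by AlphaScreen beads and anti-H3K9me1 antibody.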
BAZ2B inh: BAZ2B (human) inhibition; Q9UIF8; AlphaScreen BAZ2B-H3K14Ac peptide displacement; Potency, µM (titrated, usually from 114 µM), for the others: at the highest dose activity change, negative = inhibition, actives largely listed as inhibitors; hit rate 4.4% among 360,000; also: % is scaled to controls: 0 for no effect and ±100 for the full control effect; nearly all actives have a fitted effect of over 60% in size
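AlphaScreen displacement of biotin-H3(5-23)K14Ac peptide (50 nM final) from BAZ2B (50 nM final) in PBS pH 7.4, 0.01% Tween-20; complex preformed 30 min RT, then compounds (top 110 uM) 30 min RT, beads 20 min dark.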
JMJD2A Tudor: JMJD2A Tudor domain (human) inhibition. O75164. AlphaScreen JMJD2A-Tudor / H3K4me3 peptide binding. Potency, µM (series often up to 114 µM), for the others: top-dose activity change, negative = inhibition, actives largely listed as inhibitors. hit rate 4.4% among 390,000. AID 504339; also: % is scaled to controls: 0 for no effect and ±100 for the full control effect; nearly all actives have a fitted effect of over 50% in size
L3MBTL1 inh: blocks human L3MBTL1 | Potency, µM (series often up to 57.1 µM), for the others: at the top dose activity, negative = inhibition, usual class: inhibitors | AID 485360 | AlphaScreen L3MBTL1–H3K9me1 peptide binding | Q9Y468 | hit rate 0.66% among 230,000; also: % is scaled to controls: 0 for no effect and ±100 for the full control effect; nearly all actives have a fitted effect of over 60% in size
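AlphaScreen assay: L3MBTL1 (50 nM final) was preincubated 30 min at room temperature with biotinylated H3(1-15)K9me1 peptide (75 nM final), then 30 min with library compounds; streptavidin donor and nickel chelate acceptor beads (10 ug/mL final) added, 30 min dark.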
HP1b chromo inh: blocks HP1-beta chromodomain binding to methylated histone tails. P83916. AlphaScreen HP1-beta / biotin-H3K9me3 peptide binding. Potency, µM (titrated, usually from 114 µM), inactives show at the highest dose activity change, negative = inhibition, hits mostly inhibitors. hit rate 0.56% among 390,000; also: nearly all actives have a fitted effect of over 70% in size
Target sequence (P83916 whole entry, looked up): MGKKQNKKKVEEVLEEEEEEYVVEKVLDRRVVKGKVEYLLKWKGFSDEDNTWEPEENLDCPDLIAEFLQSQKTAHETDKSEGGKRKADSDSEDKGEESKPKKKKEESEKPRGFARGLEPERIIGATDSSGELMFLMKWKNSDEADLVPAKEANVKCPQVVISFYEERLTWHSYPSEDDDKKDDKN
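AlphaScreen: HP1-beta (50 nM) preformed 30 min with biotin-H3(1-18)K9me3 peptide (50 nM) in PBS pH 7.4, 0.01% Tween-20. Compound added for 30 min at RT, then streptavidin donor/nickel chelate acceptor beads (10 ug/mL) for 30 min.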
Sfp inh: blocks B. subtilis Sfp PPTase activity; Q9F4F7; Biochemical Sfp PPTase activity, qHTS; Potency, µM, for the others: largest response in the series, negative = inhibition, hits mostly inhibitors; hit rate 3.5% among 310,000; AID 1490;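 also: the enzyme is Sfp with the accession as filed and its product quenches rhodamine fluorescence; 0% = enzyme reaction without inhibitor and -100% = no enzyme wells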
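After 15 min at room temperature with compound, 15 nM Sfp received 5 uM rhodamine-CoA plus 12.5 uM BHQ-2-ybbR (50 mM Hepes pH 7.6, 10 mM MgCl2). Rate came from the fluorescence difference over 30 min, ex 525/em 598 nm.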
Starred values were filed as active, the others as inactive; ? = inconclusive; / = no result given; ! = repeats disagree; [ ] = remark or other dose. Calls follow the shape of the dose curve; as a rule, active = well fitted curve in the direction sought with a large enough effect; inconclusive = small, poorly fitted or top-dose-only effect, or another doubt; inactive = no such curve, though single readings can be large; an effect the other way counts as inactive or inconclusive. Potency is read from the fitted curve at half-maximal effect.

SMILES	G9a inh	BAZ2B inh	JMJD2A Tudor	L3MBTL1 inh	HP1b chromo inh	Sfp inh
COc1ccc(OC)c2c(C)cc(N3CCN(C(=O)c4ccc(C)cc4)CC3)nc12	?	50µM*	?	-6%	-36%	11%
CC(=O)Nc1ccc(/C=C/C(=O)c2ccc(-n3nncc3-c3ccccc3)cc2)cc1	/	/	-33%[57.1 µM]	/	-8%[57 µM]	/
COc1ccc(NC(=O)c2csnn2)cc1Cl	?	-32%	-19%	/	-18%	/
COCCNc1nc(-c2ccccc2CN(C)C)nc2ccccc12	/	/	/	/	/	4%
CC1CCN(S(=O)(=O)c2cc(C(=O)NCCc3ccccc3)n(C)c2)CC1	3%[59 µM]	-17%	-14%	/	28%[57 µM]	/
COC(=O)C1=C(NC(=O)C2CCCCC2)CCS1	1.8µM*	?	?	-17%	-3%	2%
COc1ccc(-c2noc(-c3ccc(NCCc4ccccc4)c([N+](=O)[O-])c3)n2)cc1OC	-28%[59 µM]	1%	-11%	/	40%	/
CCCCNc1nc(Oc2ccc(=O)n(C)n2)nc(N2CCOCC2)n1	-6%[59 µM]	-3%	0%	/	45%	/
CCN(CC)c1ccc(NC(=O)Cn2cc3c(n2)CCC(C)C3)c(C)c1 (stereo not given)	4.5µM*	?	?	-14%	?	-26%
CC(=O)N1CCc2c(sc(NC(=O)CCS(=O)(=O)c3ccccc3)c2C(N)=O)C1	11%	-10%	-13%	/	25%	4%
CCn1c(=S)[nH]c2sc3c(c2c1=O)CCCC3	/	-2%	-16%	7%	5%	2%
CCOC(=O)C(=CNc1ccc(-c2ccco2)c(Cl)c1)C(=O)OCC	/	-31%	7%	-18%	9%	28µM*
O=C(CSc1nc(-c2ccc(F)cc2)nc2c1Cc1ccccc1O2)Nc1ccc(C(=O)O)cc1	?	7.9µM*	10µM*	5µM*	?	-21%
CC(Sc1nc2ccccc2o1)C(=O)O (stereo not given)	50µM*	-7%	1%	2%	37%	13%
O=C(/C=C/c1ccc(O)cc1)OC[C@H]1O[C@@H](Oc2c(-c3ccc(O)cc3)oc3cc(O)cc(O)c3c2=O)[C@H](O)[C@@H](O)[C@@H]1O	/	/	/	/	/	2%
Cc1ccc(NC(=S)Nc2cccc3ccccc23)cc1	/	?	-27%	/	-7%	-27%
Cc1oc(-c2cccc(Cl)c2)nc1CSc1nncn2c1cc1occc12	10%[59 µM]	-1%	-16%	/	29%	/
O=C(Nc1nc2c(F)cccc2s1)c1ccc2c(c1)OCCO2	-29%[59 µM]	-1%	-20%	/	-2%	/
CCOCc1nnc(NC(=O)c2c(-c3ccccc3)noc2C)s1	32µM*	-2%	-28%	/	-23%	?
Cc1ccc(/C=N/n2c(COc3ccccc3)n[nH]c2=S)o1	13µM*	-33%	56µM*	?	-3%	45µM*
O=c1[nH][nH]c(-c2ccccc2O)c1C(C[N+](=O)[O-])c1ccc(Cl)cc1Cl (stereo not given)	-12%[59 µM]	?	-20%	-7%	11%	24%
NS(=O)(=O)c1ccc(NC(=S)N2CCC(O)CC2)cc1	40µM*	2%	7%	/	12%	45µM*
CCc1cccc(C)c1NC(=S)NCc1ccc2c(c1)cc(C)n2C	40µM*	25µM*	50µM*	-28%	-18%	9%
Cc1cc(N2CCN(c3ccccc3Cl)CC2)n2cc(-c3ccccc3)nc2n1	50µM*	?	?	-10%	0%	?
O=C(Oc1nsnc1N1CCOCC1)c1ccccc1	35µM*	-4%	-35%	/	-23%	-29%
SMILES	G9a inh	BAZ2B inh	JMJD2A Tudor	L3MBTL1 inh	HP1b chromo inh	Sfp inh
Cc1ccc2c(c1)N(C)/C(=C/c1cccc[n+]1CCO)S2	32µM*	-1%	?	/	16%	3%
COc1cc(=O)[nH]c(SCC(=O)Nc2nc3c(s2)CCCC3)n1	9%[59 µM]	2%	32µM*	/	-5%	17%
Cc1cc(=O)[nH]c(=S)n1-c1ccccc1	?	8%	?	8%	38%	-20%
CC(C)C(c1nnnn1Cc1cccs1)N1CCN(C(=O)c2ccco2)CC1 (stereo not given)	/	-8%	?	3%	-16%	18µM*
COc1ccccc1CN1CCN(Cc2ccc3ccccc3c2)CC1	7.9µM*	22µM*	8.9µM*	/	?	?
Cc1c(C(=O)c2ccc(Cl)c([N+](=O)[O-])c2)c2ccccn2c1CCC#N	?	?	?	-16%	?	-3%
CCc1ccccc1NC(=O)c1cccc(NC(=O)/C=C/c2ccco2)c1	?	-37%	-27%	-13%	-2%	20µM*
COc1ccccc1CNC(=O)Cn1ncc2c(C)n(Cc3ccccc3Cl)c(C)c2c1=O	-1%[59 µM]	-18%	-7%	/	37%	/
Cc1ccc(NC(=O)CN(C)CC(=O)Nc2cccc(F)c2)cc1S(=O)(=O)N1CCCCCC1	5.6µM*	50µM*	18µM*	-2%	?	-20%
CCCN(c1ccc(C(C)C)cc1)S(=O)(=O)c1ccc2c(c1)CCN2C(=O)CC	-8%[59 µM]	-6%	-1%	/	15%	/
Cc1nc2cc(-c3cccs3)nn2c(NCC(C)(C)CN(C)C)c1C	50µM*	-23%	-12%	-8%	36%	-3%
CN(CC(=O)Nc1cccc(F)c1)S(=O)(=O)c1ccc2c(c1)n(C)c(=O)c(=O)n2C	10%[59 µM]	3%	4%	/	47%	/
CC1CN(C(c2ccco2)c2sc3ncnn3c2O)CC(C)O1 (stereo not given)	40µM*	5%	-13%	-1%	49%	40µM*
